Laboratory results from ChEMBL document CHEMBL1201862, “PubChem BioAssay data set” (2004).
The campaign covered roughly 390,000 compounds. About 17,000 (4.4%) were called active. Roughly 8% stayed inconclusive and do not appear here. The calls are words filed in the database; no cut-off is given here. This excerpt belongs to a sample that is enriched for actives.

The compounds below were run against T1, Lysine-specific demethylase 4A (Homo sapiens) (UniProt O75164) (assay: qHTS Assay for Inhibitors of JMJD2A-Tudor Domain. [Related pubchem assays (depositor defined):AID504402]).
T1 sequence (whole entry): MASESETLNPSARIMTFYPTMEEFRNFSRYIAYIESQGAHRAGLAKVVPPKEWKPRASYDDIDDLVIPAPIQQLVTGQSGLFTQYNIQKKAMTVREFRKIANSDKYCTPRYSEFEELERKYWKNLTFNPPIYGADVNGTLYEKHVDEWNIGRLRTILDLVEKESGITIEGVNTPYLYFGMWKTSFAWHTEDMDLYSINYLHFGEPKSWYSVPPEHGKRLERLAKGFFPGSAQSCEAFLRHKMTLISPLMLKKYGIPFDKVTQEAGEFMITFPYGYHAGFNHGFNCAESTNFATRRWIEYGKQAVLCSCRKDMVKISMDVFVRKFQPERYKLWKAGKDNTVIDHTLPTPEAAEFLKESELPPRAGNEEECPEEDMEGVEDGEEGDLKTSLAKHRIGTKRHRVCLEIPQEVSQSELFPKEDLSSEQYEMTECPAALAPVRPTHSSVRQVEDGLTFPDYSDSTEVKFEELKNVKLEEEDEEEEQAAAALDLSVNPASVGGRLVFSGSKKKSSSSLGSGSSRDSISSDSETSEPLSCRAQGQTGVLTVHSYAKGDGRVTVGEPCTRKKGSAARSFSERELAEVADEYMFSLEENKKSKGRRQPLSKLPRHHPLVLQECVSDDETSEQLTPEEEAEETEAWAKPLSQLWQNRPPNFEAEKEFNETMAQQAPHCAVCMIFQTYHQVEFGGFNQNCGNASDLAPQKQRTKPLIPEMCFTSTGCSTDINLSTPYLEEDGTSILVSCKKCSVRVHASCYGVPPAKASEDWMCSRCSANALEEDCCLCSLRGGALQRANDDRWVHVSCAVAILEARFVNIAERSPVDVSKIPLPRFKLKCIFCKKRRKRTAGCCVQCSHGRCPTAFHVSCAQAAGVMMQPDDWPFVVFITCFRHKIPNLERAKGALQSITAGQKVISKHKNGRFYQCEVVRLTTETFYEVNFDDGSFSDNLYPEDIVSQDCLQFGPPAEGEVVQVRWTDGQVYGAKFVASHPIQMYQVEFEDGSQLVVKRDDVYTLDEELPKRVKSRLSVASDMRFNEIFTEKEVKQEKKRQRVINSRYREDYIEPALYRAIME
Type: functional

Potency, active:
CCCc1nnc(NC(=O)C2C(=O)c3cccc4c3N(CC4)C2=O)s1 (stereo not drawn) 44.7 µM
Cl.NC(CCC(=O)O)C(=O)O (stereo not drawn) 3.55 µM
Cl.N[C@@H](CCC(=O)O)C(=O)O 20 µM
